Drawing on publication PMC7862700, “An all-to-all approach to the identification of sequence-specific readers for epigenetic DNA modifications on cytosine”, this text covers binding signal for eight sequences.

Test in all cases: DAPPL (digital affinity profiling via proximity ligation, sequencing); 10 mM Tris-HCl pH 7.5, 50 mM NaCl, 1 mM DTT, 4% glycerol, room temperature, 30 min; GST-TFs on glutathione beads, 16-mer random dsDNA library, 0.1% formaldehyde crosslink after washing; high values mean tight binding
Details in all cases: protein: recombinant; tags: N-terminal GST; dsDNA, one strand shown

In one test the target is T1, ERF (Homo sapiens, UniProt P50548 1-548).
T1 sequence: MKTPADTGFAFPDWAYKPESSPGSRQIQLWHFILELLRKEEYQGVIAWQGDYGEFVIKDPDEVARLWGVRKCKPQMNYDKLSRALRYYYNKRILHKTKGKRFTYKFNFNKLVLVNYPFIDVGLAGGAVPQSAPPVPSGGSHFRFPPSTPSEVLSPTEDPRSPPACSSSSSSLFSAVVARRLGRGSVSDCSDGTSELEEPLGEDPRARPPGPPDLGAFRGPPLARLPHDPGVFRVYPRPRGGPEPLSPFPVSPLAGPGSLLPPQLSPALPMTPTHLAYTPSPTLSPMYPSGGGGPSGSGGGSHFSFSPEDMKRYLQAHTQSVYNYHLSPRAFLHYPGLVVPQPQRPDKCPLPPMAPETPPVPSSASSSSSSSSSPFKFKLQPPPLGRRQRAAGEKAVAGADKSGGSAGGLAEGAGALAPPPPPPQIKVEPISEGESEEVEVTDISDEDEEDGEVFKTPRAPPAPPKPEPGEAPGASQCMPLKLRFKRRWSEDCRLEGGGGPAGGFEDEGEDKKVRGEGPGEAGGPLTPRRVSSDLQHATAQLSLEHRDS
The method in brief: (§1)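 Human transcription factors carrying a GST fusion were produced in yeast, bound to glutathione beads, tagged with DNA barcodes and pooled together with a tag-only sample. Each pool was held with 200 nmole of a random double-stranded 16-mer DNA library in Tris/NaCl/DTT/glycerol buffer for 30 min at room temperature, then washed, crosslinked in 0.1% formaldehyde, proximity-ligated with BsaI/T4 ligase (1 h, 37 °C), PCR-amplified and sequenced on an Illumina NextSeq500. Binding signal is the read frequency of each hexamer for a given factor divided by its frequency in the tag-only sample.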

The next test addresses T2, ETV3L (Homo sapiens, UniProt Q6ZN32 1-361).
T2 sequence: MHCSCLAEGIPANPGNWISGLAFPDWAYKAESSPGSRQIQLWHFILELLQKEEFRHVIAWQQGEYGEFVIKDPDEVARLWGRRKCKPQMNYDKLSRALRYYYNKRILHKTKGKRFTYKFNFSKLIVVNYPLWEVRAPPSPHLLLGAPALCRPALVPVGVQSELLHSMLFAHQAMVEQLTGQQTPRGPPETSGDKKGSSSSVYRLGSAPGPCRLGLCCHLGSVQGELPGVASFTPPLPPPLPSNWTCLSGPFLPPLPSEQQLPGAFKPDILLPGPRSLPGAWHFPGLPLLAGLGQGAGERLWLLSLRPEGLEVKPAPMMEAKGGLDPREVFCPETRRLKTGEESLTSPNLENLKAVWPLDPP
In outline:
as §1

For a further test, the target named is T3, ETS2 (Homo sapiens, UniProt P15036 1-469).
T3 sequence: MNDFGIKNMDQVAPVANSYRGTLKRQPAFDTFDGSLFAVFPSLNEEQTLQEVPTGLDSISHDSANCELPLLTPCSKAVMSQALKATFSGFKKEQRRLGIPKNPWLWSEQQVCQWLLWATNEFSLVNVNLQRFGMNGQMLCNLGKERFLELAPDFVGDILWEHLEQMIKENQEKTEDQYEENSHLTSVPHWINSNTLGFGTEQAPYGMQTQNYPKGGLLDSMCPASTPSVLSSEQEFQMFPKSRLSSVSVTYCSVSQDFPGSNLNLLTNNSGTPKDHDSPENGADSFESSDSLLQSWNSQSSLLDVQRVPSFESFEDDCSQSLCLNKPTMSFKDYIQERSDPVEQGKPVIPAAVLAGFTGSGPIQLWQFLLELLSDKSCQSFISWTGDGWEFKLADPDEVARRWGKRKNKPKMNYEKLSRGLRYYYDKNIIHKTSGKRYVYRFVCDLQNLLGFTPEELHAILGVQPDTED
In outline: as §1

A further test addresses T4, SPDEF (Homo sapiens, UniProt O95238 1-335).
T4 sequence: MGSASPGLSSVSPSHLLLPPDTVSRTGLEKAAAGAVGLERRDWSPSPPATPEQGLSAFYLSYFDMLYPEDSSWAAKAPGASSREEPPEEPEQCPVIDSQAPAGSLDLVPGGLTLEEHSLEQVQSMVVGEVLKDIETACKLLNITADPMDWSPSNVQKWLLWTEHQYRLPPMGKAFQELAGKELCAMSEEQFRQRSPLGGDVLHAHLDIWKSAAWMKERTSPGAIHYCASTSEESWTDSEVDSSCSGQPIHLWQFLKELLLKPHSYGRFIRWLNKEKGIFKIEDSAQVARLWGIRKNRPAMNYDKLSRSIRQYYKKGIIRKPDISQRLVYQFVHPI
In outline:
as §1

The next test deals with T5, ETV7 (Homo sapiens, UniProt Q9Y603 1-341).
T5 sequence: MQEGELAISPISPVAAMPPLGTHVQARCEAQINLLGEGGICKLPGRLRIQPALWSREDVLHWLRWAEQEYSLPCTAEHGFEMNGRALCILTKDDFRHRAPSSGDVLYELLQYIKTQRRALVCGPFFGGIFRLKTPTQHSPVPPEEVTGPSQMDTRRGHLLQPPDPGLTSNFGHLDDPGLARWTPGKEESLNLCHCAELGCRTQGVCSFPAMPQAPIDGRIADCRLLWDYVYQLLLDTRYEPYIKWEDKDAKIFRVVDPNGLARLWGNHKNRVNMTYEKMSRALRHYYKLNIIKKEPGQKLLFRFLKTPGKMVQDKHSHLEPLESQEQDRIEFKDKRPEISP
In outline: as §1

The target in a further test is T6, ELF5 (Homo sapiens, UniProt Q9UKW6-2 1-255).
T6 sequence: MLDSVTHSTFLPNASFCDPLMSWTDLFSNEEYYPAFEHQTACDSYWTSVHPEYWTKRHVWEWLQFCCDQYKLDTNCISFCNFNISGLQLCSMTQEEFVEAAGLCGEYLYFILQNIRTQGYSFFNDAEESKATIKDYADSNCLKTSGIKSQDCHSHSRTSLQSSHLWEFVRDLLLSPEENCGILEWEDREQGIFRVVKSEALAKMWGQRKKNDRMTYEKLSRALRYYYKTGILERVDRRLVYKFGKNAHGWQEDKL
In outline: as §1

The next test concerns the target T7, ETV3 (Homo sapiens, UniProt P41162-2 1-143).
T7 sequence: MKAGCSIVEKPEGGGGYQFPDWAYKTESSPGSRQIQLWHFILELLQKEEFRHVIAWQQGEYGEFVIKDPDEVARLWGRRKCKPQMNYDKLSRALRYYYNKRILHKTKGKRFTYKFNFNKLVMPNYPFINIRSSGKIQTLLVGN
In outline:
as §1

A further test deals with ETV6 (Homo sapiens, UniProt P41212 1-452). In outline:
as §1

Chain of ETV6 (P41212 whole entry): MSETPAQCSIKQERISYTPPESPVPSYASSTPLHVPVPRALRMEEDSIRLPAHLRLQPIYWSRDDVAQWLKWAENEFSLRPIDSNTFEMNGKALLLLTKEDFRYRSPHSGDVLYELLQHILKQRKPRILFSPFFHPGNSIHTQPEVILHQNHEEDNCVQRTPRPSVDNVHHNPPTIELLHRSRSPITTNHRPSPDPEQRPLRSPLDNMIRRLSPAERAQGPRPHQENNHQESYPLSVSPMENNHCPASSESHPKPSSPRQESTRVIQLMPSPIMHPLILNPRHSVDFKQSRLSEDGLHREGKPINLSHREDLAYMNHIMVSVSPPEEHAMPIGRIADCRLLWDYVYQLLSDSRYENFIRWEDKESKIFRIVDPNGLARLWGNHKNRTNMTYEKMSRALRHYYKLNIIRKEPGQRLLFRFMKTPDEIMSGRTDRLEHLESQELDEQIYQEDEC

For the sequence CAAATA, the binding signal with ERF is 1.23 fold enrichment (6-mer frequency, TF over GST control); with ETV3L, 1.1 fold enrichment (6-mer frequency, TF over GST control); with ETS2 it was 1.14 fold enrichment (6-mer frequency, TF over GST control); with SPDEF, 1.09 fold enrichment (6-mer frequency, TF over GST control); with ETV7 it was 1.16 fold enrichment (6-mer frequency, TF over GST control); with ELF5, 1.06 fold enrichment (6-mer frequency, TF over GST control). The binding signal with ETV3 was 1.1 fold enrichment (6-mer frequency, TF over GST control); with ETV6 it was 1.07 fold enrichment (6-mer frequency, TF over GST control).

With TACACT, the binding signal is 1.51 fold enrichment (6-mer frequency, TF over GST control) with ERF; 1.51 fold enrichment (6-mer frequency, TF over GST control) in the test with ETV3L; 1.49 fold enrichment (6-mer frequency, TF over GST control) with ETS2; 1.55 fold enrichment (6-mer frequency, TF over GST control) with SPDEF; 1.49 fold enrichment (6-mer frequency, TF over GST control) in the test with ETV7; 1.52 fold enrichment (6-mer frequency, TF over GST control) in the test with ELF5. Moreover, the binding signal with ETV3 is 1.45 fold enrichment (6-mer frequency, TF over GST control); with ETV6, 1.6 fold enrichment (6-mer frequency, TF over GST control).

Consider CACGCT, for which the binding signal in the test with ERF was 1.35 fold enrichment (6-mer frequency, TF over GST control); with ETV3L, 1.37 fold enrichment (6-mer frequency, TF over GST control); in the test with ETS2, 1.31 fold enrichment (6-mer frequency, TF over GST control); with SPDEF, 1.35 fold enrichment (6-mer frequency, TF over GST control); with ETV7, 1.36 fold enrichment (6-mer frequency, TF over GST control); with ELF5, 1.25 fold enrichment (6-mer frequency, TF over GST control). The binding signal with ETV3 was 1.37 fold enrichment (6-mer frequency, TF over GST control); in the test with ETV6, 1.34 fold enrichment (6-mer frequency, TF over GST control).

ATTCTA: the binding signal with ERF was 1.32 fold enrichment (6-mer frequency, TF over GST control); in the test with ETV3L, 1.22 fold enrichment (6-mer frequency, TF over GST control); with ETS2 it was 1.3 fold enrichment (6-mer frequency, TF over GST control); with SPDEF, 1.23 fold enrichment (6-mer frequency, TF over GST control); with ETV7, 1.28 fold enrichment (6-mer frequency, TF over GST control); with ELF5 it was 1.15 fold enrichment (6-mer frequency, TF over GST control). The binding signal was 1.2 fold enrichment (6-mer frequency, TF over GST control) with ETV3 and 1.15 fold enrichment (6-mer frequency, TF over GST control) in the test with ETV6.

Turning to ATGCTA, the binding signal in the test with ERF was 1.26 fold enrichment (6-mer frequency, TF over GST control); with ETV3L, 1.37 fold enrichment (6-mer frequency, TF over GST control); with ETS2, 1.25 fold enrichment (6-mer frequency, TF over GST control); with SPDEF, 1.23 fold enrichment (6-mer frequency, TF over GST control); with ETV7, 1.3 fold enrichment (6-mer frequency, TF over GST control); with ELF5, 1.28 fold enrichment (6-mer frequency, TF over GST control). For the same sequence, the binding signal in the test with ETV3 is 1.28 fold enrichment (6-mer frequency, TF over GST control); with ETV6, 1.27 fold enrichment (6-mer frequency, TF over GST control).

For the sequence TACTTT, the binding signal with ERF is 1.39 fold enrichment (6-mer frequency, TF over GST control); in the test with ETV3L, 1.35 fold enrichment (6-mer frequency, TF over GST control); with ETS2, 1.32 fold enrichment (6-mer frequency, TF over GST control); in the test with SPDEF it was 1.35 fold enrichment (6-mer frequency, TF over GST control); with ETV7, 1.36 fold enrichment (6-mer frequency, TF over GST control); with ELF5, 1.34 fold enrichment (6-mer frequency, TF over GST control). Further, the binding signal with ETV3 is 1.34 fold enrichment (6-mer frequency, TF over GST control); with ETV6, 1.37 fold enrichment (6-mer frequency, TF over GST control).

For the sequence TGATGC, the binding signal in the test with ERF was 1.48 fold enrichment (6-mer frequency, TF over GST control); with ETV3L, 1.61 fold enrichment (6-mer frequency, TF over GST control); with ETS2, 1.58 fold enrichment (6-mer frequency, TF over GST control); with SPDEF, 1.45 fold enrichment (6-mer frequency, TF over GST control); with ETV7, 1.54 fold enrichment (6-mer frequency, TF over GST control); with ELF5, 1.52 fold enrichment (6-mer frequency, TF over GST control). The binding signal is 1.67 fold enrichment (6-mer frequency, TF over GST control) in the test with ETV3 and 1.52 fold enrichment (6-mer frequency, TF over GST control) with ETV6.

Take AACTCT: the binding signal with ERF is 1.33 fold enrichment (6-mer frequency, TF over GST control); in the test with ETV3L, 1.27 fold enrichment (6-mer frequency, TF over GST control); in the test with ETS2, 1.32 fold enrichment (6-mer frequency, TF over GST control); with SPDEF, 1.35 fold enrichment (6-mer frequency, TF over GST control); with ETV7, 1.24 fold enrichment (6-mer frequency, TF over GST control); with ELF5, 1.35 fold enrichment (6-mer frequency, TF over GST control). The binding signal with ETV3 is 1.34 fold enrichment (6-mer frequency, TF over GST control); in the test with ETV6, 1.33 fold enrichment (6-mer frequency, TF over GST control).
